Measurements as given in PubChem BioAssay (NCI).
Compounds without any hit were thinned out: in the full panel of roughly 83,000, 20% have a hit.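 Percent growth is the endpoint: 0 to 100 indicates growth inhibition (40 means 60% inhibition), 0 means no net growth, and negative values indicate cell death.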 A number with no mark means an inactive call. Calls of active or inactive are those of the source.

System: MOLT-4 leukemia
Assay: NCI-60 one-dose screen, 48 h (100 = growth as untreated, 0 = no growth, -100 = all killed)
Conditions: 10 µM unless noted
Procedure: Growth inhibition of the MOLT-4 human tumor cell line is measured as a screen for anti-cancer activity. Cells are grown in 96 well plates and exposed to the test compound for 48 hours. Compounds are tested at a single concentration, which is 10^-5 M for most compounds. The reported endpoint is percent growth (GI% or GIPRCNT), where numbers from 0 - 100% represent growth inhibition, and numbers from -100% - 0 represent cell death. For example, a value of 40 represents 60% growth inhibition. A value of 0 means no net growth occurred over the course of the experiment. A value of -40 indicates 40% of cells at the beginning of the experiment died by the end of the experiment. A value of -100 means all cells are dead at the end of the experiment.
NCI-60 Human Tumor Cell Lines Screen was performed using the standard one-dose NCI protocol, which is described in more detail at https://dtp.cancer.gov/discovery_development/nci-60/default.htm.
Compounds with GIPRCNT values below 10 were considered active. Activity score was based on GIPRCNT using the following formula: […]
Score is 0 for GIPRCNT values of 100 or above, 50 for GIPRCNT values of 0, and 100 for GIPRCNT values of -100.

Row | Compound | growth
1 | O=C1c2ccccc2C(=O)c2c1oc1ccc3ccccc3c21 | 104%
2 | Cc1ccc(N=CNN=C(N)N)cc1 | 95.4%
3 | N#CC1=C(N)Oc2nc[nH]c(=O)c2C1c1cccs1 (stereo not given) | 94.3%
4 | COC(=O)/C=C/c1cc(OC(C)=O)c2c(c1)[C@@H](C(=O)OC)[C@H](c1ccc(OC(C)=O)c(OC(C)=O)c1)O2 | 14.9%
5 | CCCCc1n(Cc2ccc3ccccc3n2)cc[n+]1Cc1ccc2ccccc2n1 | 14.9%
6 | O=C(Nc1ccc(Cl)c(C(F)(F)F)c1)c1ccc(Nc2ccc(Cl)nn2)cc1 | 43.7%
7 | CC(=O)c1nn(-c2ccccc2)/c(=N\N=C\c2coc3ccc(F)cc3c2=O)s1 | 100%
8 | Cc1ccc(-c2cnc3sc4ccc(Cl)cc4n23)cc1 | 96.7%
9 | CCN(CC)c1ccc(C(=N)c2ccc(N(C)C)cc2)cc1 | 17.7%
10 | CCCc1n(Cc2ccc3ccccc3n2)cc[n+]1Cc1ccc2ccccc2n1 | 23.2%
11 | COc1cc2nccc(Oc3ccc(NC(=O)C4(C(=O)Nc5c(F)cc(F)cc5F)CC4)cc3)c2cc1Oc1ccc(N)cn1 | 38.5%
12 | COc1cccc(Cn2c(-c3nonc3NC(C)=O)nc3ccccc32)c1 | 38.7%
13 | C=C(C)[C@@H]1CC[C@]2(C)[C@H](CC=C3[C@@H]4C[C@](C)(C(=O)N5CCN(C)CC5)CC[C@]4(C)CC[C@]32C)[C@@]1(C)CCC#N | 32.1%
14 | FC1(F)CCN(Cc2c[nH]c3cc(Cl)ccc23)C[C@H]1CCc1ccccc1 | 26.7%
15 | Nc1nc(N)c2cc(CNc3ccc(Cl)c(Cl)c3)ccc2n1 | -44.2% (active)
16 | CC[C@H](Nc1nc(N)nc(C2CC2)c1C#N)c1nc2cccc(NCc3ccc(C(=O)NO)cc3)c2c(=O)n1-c1ccccc1 | 2.13% (active)
17 | O=C1/C(=C\c2cccn2C(=O)c2ccccc2)c2ccccc2N1c1c(Cl)cccc1Cl | 27.9%
18 | COc1ccc(-c2oc(=O)ccc2-c2cc(OC)c(OC)c(OC)c2)cc1F | 83.6%
19 | Cc1ccccc1N1C(c2ccccc2)=NNC12C=CC(=O)c1c(O)cccc12 (stereo not given) | 101%
20 | COc1ccc(-c2nnc(SCC(=O)Nc3ccc(C(=O)/C=C/c4ccc(Cl)cc4)cc3)n2-c2ccccc2)cc1 | 81.5%

Row | Compound | growth
21 | CCOC(=O)c1ccc(N(CCC(=O)O)C(C)=O)cc1 | 104%
22 | CN1CCN(Cc2ccc(NC(=O)c3cncc(C#Cc4cnc5cccnn45)c3)cc2C(F)(F)F)CC1 | -1.76% (active)
23 | O=C(NCC(c1ccsc1)N1CCCCCC1)c1ccc(C(F)(F)F)cc1 (stereo not given) | 78.2%
24 | Cc1ccc(S(=O)(=O)NC(CCC(=O)Nc2ccc(Cl)cc2)C(=O)Nc2ccc(Cl)cc2)cc1 (stereo not given) | 10.7%
25 | O=C1/C(=C\c2cccn2Cc2ccc(F)cc2)c2ccccc2N1c1c(Cl)cccc1Cl | 74.1%
26 | CCCCn1c(C)nc2cc(Nc3nc(Cl)nc4nc[nH]c34)ccc21 | 64%
27 | COc1ccc(C2C=C(c3ccc(Cl)cc3)N=C3SC=CN32)cc1 (stereo not given) | 104%
28 | CCOc1cccc(/C=N/NC(=O)c2ccc(Nc3ccnc(C(F)(F)F)c3)cc2)c1O | 31.2%
29 | Cc1ccc(NC(=O)c2[nH]c(SCCN(C)C)nc2-c2ccc(F)cc2)cc1Nc1ccc2ncn(C)c(=O)c2c1 | 41.2%
30 | CCCN(CCC)CC(O)COc1ccccc1C(=O)Nc1ccccc1 (stereo not given) | 78%
31 | Cc1cc(C)c2c(NC(=O)Nc3ccc(Cl)c(Cl)c3)n[nH]c2n1 | 98.3%
32 | Nc1nc(N)c2cc(Sc3ccc(Cl)cc3)ccc2n1 | 25.8%
33 | O=C1/C(=C\c2cccn2Cc2ccc(Cl)cc2)c2ccccc2N1c1c(Cl)cccc1Cl | 75.1%
34 | Oc1ccc(Nc2ncnc3c2sc2ncccc23)cc1 | 12.2%
35 | CC1CN(CCCOC(=O)Nc2ccc(Cl)cc2)CCN1C(C)(C)C (stereo not given) | 103%
36 | COc1ccc(/C(=C\c2ccc3c(c2)OCO3)C(=O)Nc2nc3ccccc3s2)cc1 | 70.9%
37 | CN(C)c1ccc(C(c2ccccc2)c2ccc(N(C)C)cc2)cc1 | 85.7%
38 | COc1cc(C2CC(c3ccc(Nc4ccnc5cc(Cl)ccc45)cc3)=NN2c2ccccc2)cc(OC)c1OC (stereo not given) | 62.3%
39 | CCCCNCC(O)c1cc(-c2ccc(C(F)(F)F)cc2)nc(-c2ccc(C(F)(F)F)cc2)c1 (stereo not given) | -56.7% (active)
40 | NC(=Nc1ccccc1)SCCCSC(N)=Nc1ccccc1 | 90.8%
